Only some compounds are listed: those with a hit (about 2% of all), similar ones and a draw of the others.
CHRM4 PAM = potentiates acetylcholine response at human M4 receptor. activation, % at 3 µM. AID 624126. 360,000 tested, 0.4% active. CHO-K1 hM4/Gqi5, Fluo-8 calcium fluorescence, ACh EC20; 0% = ACh EC20, 100% = maximal ACh. P08173;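 active = activation above its plate's cutoff, the mean activation of sample wells plus 3 SD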
Target sequence (P08173 whole entry, looked up): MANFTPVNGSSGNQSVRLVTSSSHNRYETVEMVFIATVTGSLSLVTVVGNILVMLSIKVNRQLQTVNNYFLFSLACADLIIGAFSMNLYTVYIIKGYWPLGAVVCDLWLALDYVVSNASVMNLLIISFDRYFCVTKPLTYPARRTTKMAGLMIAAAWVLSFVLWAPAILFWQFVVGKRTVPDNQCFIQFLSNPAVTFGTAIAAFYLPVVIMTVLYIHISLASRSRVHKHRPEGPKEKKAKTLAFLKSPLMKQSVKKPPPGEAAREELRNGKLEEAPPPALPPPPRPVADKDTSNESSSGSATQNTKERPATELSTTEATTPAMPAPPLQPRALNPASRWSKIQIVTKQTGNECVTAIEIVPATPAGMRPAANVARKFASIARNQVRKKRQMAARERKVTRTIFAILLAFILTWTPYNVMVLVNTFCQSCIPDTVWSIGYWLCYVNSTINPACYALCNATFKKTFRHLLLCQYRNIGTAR
M1 PAM parental = counter-screen for M1 PAMs: effect in parental CHO-K1 cells; activation, % at 3 µM; ATP EC20, Fluo-8 calcium fluorescence; 0% at ATP EC20, 100% at ATP max; 360,000 tested, 0.02% active;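 active = activation above the run cutoff, the mean activation of all test compounds plus 3 SD, cut at about 40% in these data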;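 note: peak over basal fluorescence ratio in a 140 s read after ATP addition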
CHO-K1 Ca ag = nonselective activator or artifact in parental CHO-K1 cells. Fluo-8 calcium fluorescence; scaled to maximal ATP response, vehicle zero. 360,000 tested, 0.48% active. activation, % at 3 µM; in the data active = activation above about 15%;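 note: untransfected CHO-K1 host cells lacking M1 receptor as counterscreen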
CHRM4 agonist = CHRM4 agonism in calcium assay | AID 624127 | 360,000 tested, 0.14% active | CHO-K1 hM4/Gqi5, Fluo-8 calcium fluorescence; vehicle 0%, full acetylcholine response 100% | activation, % at 3 µM;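 active = activation above the run mean over all test wells plus 3 SD, cut at about 32% in these data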;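 note: peak over basal fluorescence ratio per well then scaled between controls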
CHRM4 antagonist = CHRM4 antagonism in calcium assay; CHO-hM4 cells, ACh EC80, Fluo-8 calcium fluorescence; inhibition, % at 3 µM; 360,000 tested, 0.73% active;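 active = inhibition above its plate's cutoff, the mean inhibition of sample wells plus 3 SD, cut at about 27% in these data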
CHO-K1 Ca antag = nonselective inhibitor or artifact in parental CHO-K1 cells | AID 602250 | inhibition, % at 3 µM | ATP-induced calcium, Fluo-8 fluorescence | 360,000 tested, 0.6% active;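 active = inhibition above a per-plate cutoff, the plate's mean sample inhibition plus 3 SD, cut at about 24% in these data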
Each line names hits and unclear results; the compound was inactive in the other large screens; ! = not active in a repeat.

N#CCC(=O)Nc1ccc(C(=O)NNC(=S)NC2CC2)cc1	CHRM4 PAM 25
N#C/C(=C\c1ccc(N2CCCCC2)o1)C(=O)Nc1cccc(Br)c1	CHO-K1 Ca ag 54, CHRM4 agonist 47, CHRM4 antagonist 32, CHO-K1 Ca antag 58
CCN(CC)CCNC(=O)c1ccc(NC(=O)c2cccc(S(=O)(=O)N(C)C3CCCCC3)c2)cc1	CHRM4 antagonist 98.2
COc1ccc(C(=O)Nc2ccc(C)cc2C(=O)c2ccccc2)c(OC)c1	none
Cc1cc(=O)oc2cc(OCC(=O)Nc3c(Cl)cccc3C(F)(F)F)ccc12	none
CCN(C[C@H]1N[C@@](Cc2ccccc2)(C(=O)OC)[C@H]2C(=O)N(Cc3ccccc3)C(=O)[C@@H]12)C(=O)Nc1ccc(C)cc1	none
OC(CCN1CCC2CCC(C2)C1)c1ccc(Br)cc1 (stereo not drawn)	CHRM4 antagonist 37
Cc1cc(C)c(C(=O)c2ccc(C(=O)N3CCCCC3)cc2)c(C)c1	CHO-K1 Ca ag 28.4
CC1CN2C(c3ccc([N+](=O)[O-])cc3)=CSC2=N1 (stereo not drawn)	none
Cn1cc(SCC(=O)NCc2ccc(F)cc2)c2ccccc21	none
O=C(Nc1c(C(=O)C2CC2)oc2ccccc12)c1ccc(Cl)cc1	CHRM4 PAM 26
O=C(/C=C/[C@H]1O[C@@H](n2cnc3c(NC(=O)c4ccccc4)ncnc32)[C@H](O)[C@@H]1O)NCCc1ccc(F)cc1	none
COc1ccc(Cc2nnc(NC(=O)CSc3ccc(C)cc3)s2)cc1OC	M1 PAM parental 42.5, CHO-K1 Ca ag 49.3, CHRM4 agonist 95.3
CCOc1ccc(CN2CCN(S(=O)(=O)c3ccc(NC(C)=O)cc3)CC2)cc1	CHO-K1 Ca ag 22.1
Cc1nc(NC(=O)c2ccncc2)sc1C(=O)N(C)C	none
COc1ccc(Cl)cc1S(=O)(=O)NC1CC(C)(C)NC(C)(C)C1	none
CCN(CC)S(=O)(=O)c1ccc(C(=O)Nc2c3c(nn2C(C)(C)C)CS(=O)(=O)C3)cc1	CHRM4 antagonist 26.7
NS(=O)(=O)c1ccc(NC(=O)CCC(=O)c2cccs2)cc1	none
O=C(NCc1ccc2c(c1)OCO2)C1CCC(CNS(=O)(=O)c2ccc(Cl)cc2)CC1 (stereo not drawn)	none
O=C(CSc1nnnn1-c1ccc(Cl)cc1)N1CCNC1=O	none
Cc1ccc(NC(=O)CN(C)C(=O)c2ccc(COc3ccccc3)cc2)cc1	none
Cc1sc2nc(C3CC3)nc(N3CCN(C(=O)c4ccc(F)cc4)CC3)c2c1C	CHRM4 PAM 18.2
N#Cc1c(N)c(C#N)c(-c2ccc3c(c2)OCO3)c2c1CCCC2	CHRM4 PAM 39.1
Cc1sc2ncnc(NCC3CCCO3)c2c1C (stereo not drawn)	none
CCC(C)NC(=S)NNC(=O)c1ccncc1 (stereo not drawn)	CHO-K1 Ca antag 27
Cc1cc([N+](=O)[O-])nn1CC(=O)NC(C)c1ccccc1 (stereo not drawn)	none
CC(C)CC(=O)Nc1nnc(S(=O)(=O)N2CCc3ccccc32)s1	CHO-K1 Ca antag 29
O=C(CN1CCCCC1)NC1CCc2cc3c(cc21)CCC3 (stereo not drawn)	CHO-K1 Ca antag 26.6
C/C(=N\Nc1ccc(F)cc1F)c1ccccc1O	none
CC(=O)C[C@@H](O)CC(=O)[C@H]1OC(=O)CC/C=C\Cc2ccccc21	none
O=C(Oc1ccccc1)c1cc(O)c(O)c(O)c1	none
CC(C)C(=O)NC(=S)Nc1ccc(S(=O)(=O)Nc2nccs2)cc1	CHO-K1 Ca ag 16
CCOC(=O)CSc1ccc2nnc(-c3ccccc3)n2n1	CHO-K1 Ca antag 26
Cc1ccc(N)cc1S(=O)(=O)N(C)C	none
CCOc1ccccc1NC(=O)NC1CC2CCCC(C1)N2Cc1nnnn1CCc1ccccc1 (stereo not drawn)	CHRM4 antagonist 42
COc1ccc(OC)c(NC(=O)c2nc(S(=O)(=O)Cc3ccccc3)ncc2Cl)c1	CHRM4 antagonist 44.3
S=C1Cc2ccccc2N1	CHRM4 PAM 38.5
CC1=NNC(=O)C1C(c1ccc(Cl)cc1)C(C#N)C#N (stereo not drawn)	none
COc1cccc(OC(=O)c2cc3ccccc3oc2=O)c1	CHRM4 PAM 18.4
CCN(CC)CCN1C(=O)C(=O)/C(=C(/O)c2c(C)[nH]c(C(=O)OC)c2C)C1c1ccccc1OC (stereo not drawn)	CHO-K1 Ca antag 30.9
O=S(=O)(NNc1ccc(F)cc1F)c1cccc(Cl)c1	CHRM4 antagonist 67
CCOC(=O)c1sc(NC(=O)c2ccc(Cl)s2)cc1C	none
O=C1c2ccccc2C(=O)N1CCCc1cn(C[C@H]2CC[C@@H]([C@@H]3CC[C@H](Cn4cc(CCCN5C(=O)c6ccccc6C5=O)nn4)O3)O2)nn1	none
CN1C(=O)c2cccc3c(Cl)ccc(c23)C1=O	none
Cc1ccc([N+](=O)[O-])cc1NC1CC(O)C(CO)O1 (stereo not drawn)	none
CC(C)C[C@H](CO)N(Cc1ccccc1)S(=O)(=O)N(Cc1ccccc1)[C@@H](CO)CC(C)C	CHRM4 antagonist 34
COCCNc1nc(NCc2cccs2)nc2ccsc12	CHO-K1 Ca ag 85.0, CHRM4 agonist 158.7, CHRM4 antagonist 91.7, CHO-K1 Ca antag 64.1
CN(C)c1ccc(-c2noc(C3CCN(S(=O)(=O)c4cccc(C(=O)O)c4)CC3)n2)cc1	none
Cc1c(C(=O)N2CCN(Cc3nccn3C)CC2)oc2c(F)cccc12	none
CN(C)C(=O)c1cccc(-c2cccc(-c3nc(C(=O)NCc4ccccc4)cc4c3[C@@H](CCO)N(S(=O)C(C)(C)C)C4)c2)c1 (stereo partly drawn)	CHO-K1 Ca antag 24.8
O=C1CC(c2ccc(F)cc2)Cc2nc(N3CCN(c4ccccc4)CC3)ncc21 (stereo not drawn)	CHO-K1 Ca antag 40.2
O=C(c1cnc(N2CCN(c3ncccn3)CC2)c2ccccc12)N1CCN(c2ccccn2)CC1	none
O=C(NC1CCCCCC1)c1c(F)c(F)c(F)c(F)c1F	none

Compound activity (PubChem)
